Out of some 220,000 compounds screened, about 2,000 (0.91%) were called active. Roughly 2% stayed inconclusive and do not appear here. These entries were drawn from the full list. Results with a measured potency or affinity are listed apart. Values without a mark were called inactive. No stated cut-off is given here; in the data, inconclusive means inhibition above about 80% without an active follow-up result; inactive means below that; test concentration not stated here.
Assay: M. tuberculosis H37Rv growth inhibitors, H37Rv strain (AID 1626);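 further: bacteria incubated seven days before Alamar blue readout; 0% = bacteria only wells and 100% = bacteria with antibiotic wells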
Conditions: active compounds read high, concentration not given here

| Structure (SMILES) | inhibition |
| --- | --- |
| O=C(NCC(O)CO)c1ccc2[nH]c3ccccc3c2c1 (stereo unspecified) | 1.5% |
| Cn1c(N2CCCC2)nc2c1c(=O)n(Cc1cccc(F)c1)c(=O)n2C | 2.57% |
| Cc1nc(N2CCOCC2)c2cc(-c3ccccc3)sc2n1 | 5.12% |
| Cc1ccc(SCc2cc(=O)[nH]c(N3CCN(Cc4ccc5c(c4)OCO5)CC3)n2)cc1 | 4.26% |
| Cc1nc(N2CCN(C)CC2)c2cc(-c3ccccc3)sc2n1 | -3.54% |
| O=c1cc(-c2ccccc2)nc(N2CCN(Cc3ccccc3)CC2)[nH]1 | 16.3% |
| COC(=O)c1cccc(NCN2C(=O)c3ccccc3C2=O)c1 | 1.78% |
| COc1ccc(CN2CCn3nc(C(=O)NC4CC4)cc3C2=O)cc1 | 0.45% |
| CCc1nn(CC(=O)NCCN2CCN(C)CC2)c(=O)c2cc3occc3n12 | 2.11% |
| O=C(Nc1ccccc1F)C1CCCN(S(=O)(=O)c2ccccc2)C1 (stereo unspecified) | 1.63% |
| CC(=Nc1ccc2c(c1)nc(CO)n2C)C1=C(O)CC(C)(C)CC1=O | -0.93% |
| Cc1cc(=O)oc2cc(Oc3ccc([N+](=O)[O-])cc3[N+](=O)[O-])ccc12 | 51% |
| CCc1cc2c(C)cc(=O)oc2cc1Oc1ncccc1[N+](=O)[O-] | 1.8% |
| Cc1cc(=O)oc2cc(Oc3ccc(C(N)=O)cc3[N+](=O)[O-])ccc12 | -11.6% |
| Cc1cc(=O)oc2cc(Oc3ncccn3)ccc12 | -2.26% |
| CC(=O)Nc1cccc(Oc2ncnc3scc(-c4ccccc4)c23)c1 | 1.97% |
| CC(=O)Nc1cccc(Oc2ncnc3scc(-c4ccc(C)cc4)c23)c1 | 17.3% |
| O=C(COC(=O)CCSc1ccc(Cl)cc1)NCc1ccc(Cl)cc1 | 1.66% |
| COc1ccc(CCC(=O)N/N=C\c2cccs2)cc1 | 36.8% |
| Cc1ccc(-c2csc3nc(C(C)C)oc(=O)c23)c(C)c1 | 14.9% |
| COc1cc(C2SC(C)C(=O)N2CCc2ccccc2)cc(OC)c1OC (stereo unspecified) | 6.28% |
| O=C(N/C=C/c1ccccc1)Nc1ccc(Cl)cc1 | 7.4% |
| Cc1nc2ccc(NC(=O)COc3ccccc3)cc2s1 | 83.5% |
| Cc1cccc(OCC(=O)Nc2ccc3nc(C)sc3c2)c1 | 89.5% |

| Structure (SMILES) | inhibition |
| --- | --- |
| COc1ccc(CC(=O)Nc2ccc3nc(C)sc3c2)cc1OC | 2.65% |
| Cc1nc2ccc(NC(=O)COc3ccccc3C)cc2s1 | 52.7% |
| CC(=O)c1ccc(OCC(=O)Nc2ccc3nc(C)sc3c2)cc1 | 56.8% |
| COc1cc(CC(=O)Nc2ccc3nc(C)sc3c2)cc(OC)c1OC | -7.08% |
| Cc1nc2ccc(NC(=O)Cc3cccc(F)c3)cc2s1 | 0.69% |
| COc1ccc(OCC(=O)Nc2nc3ccc(NC(C)=O)cc3s2)cc1 | -3.22% |
| CCC(C)(C)NC(=O)C(c1cccc(OC)c1)N(C(=O)c1ccn[nH]1)c1cccc(OC)c1 (stereo unspecified) | -8.88% |
| COCCNC(=O)c1cn(C)c2ccc(S(=O)(=O)N(C)C3CCCCC3)cc2c1=O | -12% |
| COc1ccc(S(=O)(=O)N(CC(=O)N2CCN(C)CC2)c2ccccc2)cc1OC | -11.1% |
| CCC(CC)C1C(C#N)=C(N)Oc2cc(C)oc(=O)c21 (stereo unspecified) | -11.1% |
| Cc1cc2nnc(SCC(=O)NCC3CCCO3)n2c2ccccc12 (stereo unspecified) | -6.93% |
| Cc1ccc(-c2csc(/C(C#N)=C/Nc3ccccc3SC(F)(F)F)n2)c(C)c1 | -7.14% |
| COc1cc(C2c3c(oc4ccccc4c3=O)C(=O)N2Cc2cccnc2)cc(OC)c1OC (stereo unspecified) | 1.59% |
| CCN(C(=O)CN1c2ccccc2CC1C)c1c(N)n(Cc2ccccc2)c(=O)[nH]c1=O (stereo unspecified) | 3.3% |
| CC(=O)c1cccc(NC(=O)C2CC(=O)N(Cc3ccccc3)C2)c1 (stereo unspecified) | -1.4% |
| CSc1nc2ccc(NC(=O)C3CC(=O)N(Cc4ccco4)C3)cc2s1 (stereo unspecified) | 7.1% |
| O=C(NNS(=O)(=O)c1ccccc1C(F)(F)F)c1cccc(S(=O)(=O)Nc2ccccc2Cl)c1 | 5.57% |
| CC(C)CNS(=O)(=O)c1ccc(CCC(=O)N2CCN(c3ccccc3)CC2)cc1 | 0.62% |
| Nc1c(C(=O)NCC2CCCO2)sc2nc3c(c(-c4ccco4)c12)CC/C3=C\c1ccco1 (stereo unspecified) | -3.62% |
| O=[N+]([O-])c1cc(S(=O)(=O)Nc2ccccc2)ccc1N1CCN(c2ccc(O)cc2)CC1 | 3.41% |
| O=[N+]([O-])c1cc(S(=O)(=O)C(F)(F)F)ccc1N1CCN(c2ccccc2)CC1 | 26.1% |
| CC(C)c1nc2sc3c(NCc4ccccc4)ncnc3c2c2c1COC(C)(C)C2 | -2.03% |
| COc1ccc(C)cc1N/C(N)=N/c1nc(C)cc(C)n1 | -4.57% |
| Cc1ccc(N/C(N)=N/c2nc3c(c(=O)[nH]2)CCCC3)c(C)c1 | 6.84% |

| Structure (SMILES) | inhibition |
| --- | --- |
| S=C1NC2(CCCCC2)Cc2ccccc21 | 4.66% |
| Cc1sc2nc(-c3cccnc3)[nH]c(=O)c2c1-c1ccccc1 | -0.42% |
| COc1cc(/C=c2\s/c(=C\C(=O)C(C)(C)C)[nH]c2=O)cc(OC)c1OC | 66.3% |
| COc1ccc(/C=C2\SC(c3ccc(C)cc3)=NC2=O)cc1OC | -10.8% |
| CCc1ccc(/C=C(\C)C(=O)c2c(C)cc(C)[nH]c2=O)cc1 | 5.72% |
| COc1ccc(C=C2C(=O)c3ccccc3C2=O)cc1O | 1.77% |
| CC(C)(C)C(=O)/C=c1\[nH]c(=O)/c(=C\c2ccc(C#N)cc2)s1 | 75.3% |
| CC(C)(C)C(=O)/C=c1\[nH]c(=O)/c(=C\c2ccccc2F)s1 | 79.9% |
| Cc1ccccc1/C=C1\CCCc2ccccc2C1=O | 5.73% |
| COc1cccc(/C=c2\s/c(=C/C(=O)c3ccc(C)cc3)[nH]c2=O)c1OC | 17.8% |
| Cc1ccc(C2NC(=O)CCC2[N+](=O)[O-])cc1 (stereo unspecified) | 1.52% |
| NS(=O)(=O)c1ccc(NC(=O)C(Sc2ccccc2)c2ccccc2)cc1 (stereo unspecified) | 2.33% |
| COc1cccc(CNC(=O)c2ccc3nc[nH]c3c2)c1 | -1.98% |
| O=C(COc1ccc(Br)cc1)NCc1cn2ccccc2n1 | -2.73% |
| NC1=NC(=O)/C(=C\C=C\c2ccccc2)S1 | 2.56% |
| CCCOc1ccc(/C=N/NC(=O)C(C)Sc2ccccn2)cc1OCC (stereo unspecified) | 4.45% |
| COc1cccc(/C=c2\s/c(=C\C(=O)C(C)(C)C)[nH]c2=O)c1 | 8.13% |
| Cc1cccc(/C=C2\CS/C(=C\c3cccc(C)c3)C2=O)c1 | -5.7% |
| Cc1cc(NC(=O)C(=O)c2cn(C)c3ccccc23)no1 | -4.05% |
| CCC(=O)Nc1cccc(C2=NOC3(C2)C[C@@H](C(N)=O)N(C(=O)C2(C)CC2)C3)c1 (stereo partly specified) | -7.53% |
| O=C(COC(=O)c1ccc(Br)cc1)NCCN1C(=O)CSC1=O | -0.22% |
| O=C(CN1C(=O)c2cccc3cccc1c23)Nc1ccccc1C(=O)NCc1ccco1 | -8.25% |
| COc1ccc(C2C(C(=O)Nc3ccc4c(c3)OCCO4)c3ccccc3C(=O)N2C)cc1 (stereo unspecified) | -5.2% |
| CC1=C(C(=O)Nc2ccccc2C)C(c2cccs2)NC(=S)N1 (stereo unspecified) | -1.29% |

| Structure (SMILES) | inhibition |
| --- | --- |
| O=S(=O)(c1ccc(F)cc1)c1snnc1-c1ccccc1 | -0.36% |
| O=S(=O)(c1ccc(Cl)cc1)c1snnc1-c1ccccc1 | -9.09% |
| O=C(CNC(=S)N(Cc1ccccc1F)C1CCCCC1)NC1CC1 | -3.6% |
| O=C(Nc1ccc2sccc2c1)c1ccc(Cl)s1 | 59.4% |
| Cc1ccc(/C=C/C(=O)Nc2ccc([N+](=O)[O-])cc2)o1 | 6.87% |
| O=C(O)/C=C/c1ccc([N+](=O)[O-])o1 | 7.14% |
| CCOC(=O)/C=c1\s/c(=C(\C#N)C(N)=O)n(-c2ccccc2)c1=O | 2.26% |
| COc1cc(/C=N/NC(=O)c2cnccn2)cc(OC)c1OC | -6.81% |
| CC1(C)CCCC2=C1CC1C(=O)N(N)C(=O)C1C2 (stereo unspecified) | 2.05% |
| c1ccc(Nc2cccc3c(Nc4ccccc4)cccc23)cc1 | -3.47% |
| COc1ccc(Nc2ccc(OC)cc2)cc1 | 47% |
| Cc1ccc(Nc2ccc(C(=O)O)cc2N)cc1 | -7.86% |
| COc1ccc(Nc2cccccc2=O)cc1 | 1.3% |
| Nc1ccccc1Nc1cccc(C(F)(F)F)c1 | 6.41% |
| Cc1ccc(Nc2ccccc2)cc1 | 6.23% |
| FC(F)(F)c1nc2ccccc2nc1N/N=C/c1c(Cl)cccc1Cl | 9.85% |
| COCCN(C(=S)Nc1ccc(C)cc1C)C(C)c1ccco1 (stereo unspecified) | -7% |
| CSc1ncccc1C(=O)OCC(=O)c1ccccc1Br | -4.85% |
| CCOC(=O)c1cc(NC(=O)N2CCOCC2)c(C)nc1C | -1.72% |
| CC(C)CNc1cc(N2CCCC2)ccc1[N+](=O)[O-] | 4.85% |
| CCCCCSc1nc2c(c(=O)[nH]c(=O)n2C)n1C | 11.1% |
| C/C(=C\C(=O)c1ccc(Br)cc1)NCc1ccc(C)cc1 | 4.34% |
| CCOc1cc(S(=O)(=O)N2CCOCC2)ccc1F | -1.04% |
| CC(C)[C@H](NS(=O)(=O)/C=C/c1ccccc1)C(=O)OCC(=O)NC(N)=O | 0.26% |
